Experimental findings from PubChem BioAssay AID463173 (ICCB-Longwood Screening Facility, Harvard Medical School, 2010) are described below.

Out of some 52,000 compounds screened, about 4,300 (8.3%) were called active. This is one part of a sample in which actives are shown more often than they occur. Unmarked numbers belong to inactive results. Rule as the data show it: active = survival mostly below about 52% (no sharp cut-off); inactive = mostly above about 56%.

This test concerns DeltatarO mutant. In words: growth inhibition of S. aureus wild type versus tarO mutant, primary screen, teichoic acid synthesis inhibitors, RN4220, OD600 (AID 463173). The conditions noted are these: OD600, 18 h, stronger effect = lower value, screened at 18.75 µg/mL (by protocol).
Consider `Cc1cccc(N2CCN(C(=O)c3ccc4c(c3)N(Cc3ccccc3)C(=O)c3ccccc3S4(=O)=O)CC2C)c1` (stereo not given), for which the survival is 63%.

Take `CCOC(=O)c1ccc(NC(=O)CSc2nccn2Cc2ccc(OC)cc2)cc1`: the survival is 79%.

Take `CCOC(=O)c1ccc(NC(=O)c2csc3c2CCCC3)cc1`: the survival is 36% (active).

Turning to `CCc1ccc(NC(=O)C(=O)NCC(c2cccnc2)N2CCN(Cc3ccccc3)CC2)cc1` (stereo not given), the survival is 75%.

As for `Cc1c(Cl)cccc1-c1ccc(/C=C(\C#N)c2nc3ccccc3[nH]2)o1`, the survival is 13% (active).

As for `Cc1cc(C)nc(NC(N)=NC2CCCCC2)n1`, the survival is 87%.

As to `O=C(Cn1cc(SCc2ccccc2Cl)c2ccccc21)N1CCCCCC1`, the survival is 74%.

Take `COc1ccccc1NC(=O)CC(C)n1nc(C)cc1C` (stereo not given): the survival is 67%.

Consider `COc1cccc(C(=O)Nc2nc(-c3nnn(-c4cccc(Cl)c4C)c3C)ns2)c1`, for which the survival is -5% (active).

Take `Cc1ccc(Cn2c(SCC(=O)NCc3ccccc3)nc3ccsc3c2=O)cc1`: the survival was 92%.

For `CC(=O)Nc1ccc(S(=O)(=O)N2CCC(NC(=O)Nc3cccc(F)c3)CC2)cc1`, the survival is 91%.

As to `CN(C(=O)CSc1nc2ccc(NC(=O)c3cccc(F)c3)cc2s1)c1ccccc1`, the survival is 69%.

As for `COc1ccccc1-c1cc(-c2ccc(O)cc2)nc(N)c1C#N`, the survival is 12% (active).

Take `Cc1cccc(N2CCN(C(=O)c3ccc(NC(=O)c4nsc5ccccc45)cc3)CC2)c1C`: the survival was 76%.

Turning to `COc1ccc(C2=Nc3ccc(OC(F)(F)F)cc3NC(c3cccnc3)=N2)cc1`, the survival is 67%.

Consider `Cc1ccccc1Cn1c(=O)n(CCc2ccccc2)c(=O)c2c(C)c(C)sc21`, for which the survival is -6% (active).

As to `Cc1cccc(-c2nc(CSc3nncn4c3cc3sccc34)c(C)o2)c1`, the survival is 75%.

Take `Cc1ccc2nc(Cl)c3cc(C(=O)NC4CCC(C)CC4)sc3c2c1` (stereo not given): the survival was 57%.

For the compound `Cc1nc(-c2ccccc2)sc1-c1ccc(SCC(=O)NCc2ccc(Cl)cc2)nn1`, the survival is 52%.

Turning to `O=C(Cc1ccc(F)cc1)N1CCC(c2nc3c(nnn3Cc3ccc(Cl)cc3)c(=O)[nH]2)CC1`, the survival is 27% (active).

With `O=C(COc1ccc2oc3c(c2c1)CCCC3)Nc1ccc(Cl)cc1`, the survival was 85%.

On to `Cc1ccc(C(=O)CSc2nc(-c3ccccc3)nc3c2CCCC3)c(C)c1`, for which the survival was 47%.

For `CCOC(=O)c1noc2ncnc(N3CCN(c4ccccc4OC)CC3)c12`, the survival was 77%.

In the case of `CCn1c(C(=O)NCc2cc(Br)ccc2OC)cc2oc3ccccc3c21`, the survival was 67%.

As to `CCCCn1c(-c2ccc(S(=O)(=O)N3CCOCC3)cc2)csc1=Nc1ccccc1`, the survival was 48% (active).

As to `Cc1nc2sc(C(N)=O)c(N)c2c(-c2ccc(Br)cc2)c1C(=O)Nc1ccc(Cl)cc1`, the survival is 10% (active).

Take `Cc1ccc(-n2c(=O)c3c4c(sc3n(Cc3cc(=O)n5cc(Cl)ccc5n3)c2=O)CCC4)cc1C`: the survival is 169%.

`CCCCN(CC)CCCNC(=O)c1cc2c(=O)[nH]c3ccccc3c2s1`: the survival was 151%.

For the compound `Cc1ccc(N2C(=O)C(CC(=O)Nc3ccc(F)cc3)N(CCC3=CCCCC3)C2=O)cc1` (stereo not given), the survival was 55% (active).

As for `COc1ccccc1C(=O)Nc1c(C(=O)Nc2ccccc2F)oc2ccccc12`, the survival is 13% (active).

As for `O=[N+]([O-])c1ccc(S(=O)(=O)N2CCn3cccc3C2c2ccc(Br)cc2)cc1` (stereo not given), the survival is 75%.

With `CCNC(=O)c1cnc2sc(N3CCC(C)CC3)nn2c1=O`, the survival was 74%.

Regarding `CCC1=NN(C(=O)c2ccccc2O)C(O)(c2ccccc2)C1` (stereo not given), the survival is 1% (active).

Regarding `CCOC(=O)Cn1c(=O)n(C2CCCCC2)c2nc(-c3ccc(C(C)C)cc3)nc(C(N)=O)c21`, the survival was 61%.

Take `CC(=O)N1CCc2cc(CNS(=O)(=O)c3ccc(Br)s3)ccc21`: the survival is 73%.

For the compound `COc1ccccc1-c1cc(C(=O)Nc2ccccc2C(F)(F)F)no1`, the survival is 71%.

Regarding `Cc1ccccc1Cn1c(CN2CCN(c3cc(Cl)ccc3C)CC2)nc2c1c(=O)[nH]c(=O)n2C`, the survival is 106%.

On to `Cc1ccc(NC(=O)CSc2nc(-c3ccco3)cc(C(F)(F)F)n2)cc1C`, for which the survival is 33% (active).

As to `CCOCCCNC(=O)CN1C(=O)COc2ccc(S(=O)(=O)N3CCCCCC3)cc21`, the survival was 81%.

Regarding `Cc1nnc(N2CCCC(C(=O)NCCc3ccccc3)C2)c2nn(-c3ccccc3)c(C)c12` (stereo not given), the survival was 94%.

With `Cc1ccc(C(=O)CCC(=O)Nc2ccc(C)cc2C)cc1`, the survival was 115%.

Take `CCN(CCCNC(=O)c1ccc(Sc2ccc(Cl)cc2)c(NC(C)=O)c1)c1cccc(C)c1`: the survival is 89%.

Turning to `CCN(CC)S(=O)(=O)c1cccc(C(=O)Nc2ccccc2C(=O)Nc2ccc(OC)cc2)c1`, the survival is 78%.

As for `Cc1cccc(CN2C(=O)c3ccccc3Sc3ccc(C(=O)N4CCCC4)cc32)c1`, the survival is 83%.

`Cc1cccc(OCc2cc(=O)n3c4c(sc3n2)CCCC4)c1C`: the survival is 131%.

For `Cc1cc(C)c2c(=O)cc(C(=O)Nc3sc4c(c3C(=O)NCc3cccnc3)CCCC4)oc2c1`, the survival is 68%.

Turning to `CCc1ccc(CNC(=O)c2ccc3nc(SCc4ccc(F)cc4)n(C)c3c2)cc1`, the survival is 94%.

On to `O=C(O)/C=C/C(=O)Nc1nnc(-c2ccccc2F)s1`, for which the survival was 97%.

For the compound `COc1ccc(-c2noc(-c3ccc(N4CCCCC4C)c([N+](=O)[O-])c3)n2)cc1OC` (stereo not given), the survival was 104%.

For the compound `Cc1oc2ncnc(N3CCCCC3)c2c1C(=O)NCC1CCN(Cc2ccc(F)cc2)CC1`, the survival is 77%.

Take `CCOc1cccc(C(=O)N(Cc2ccc(CC)cc2)C2CCS(=O)(=O)C2)c1` (stereo not given): the survival is 149%.

Consider `CCCn1c2ccccc2c2cnn(CC(=O)N(CCCOC(C)C)Cc3ccco3)c(=O)c21`, for which the survival was 87%.

Regarding `Cc1cc(=O)n(Cc2ccccc2Cl)c2c1c(C)nn2-c1ccccc1`, the survival was 100%.

`CCc1ccc(CNC(=O)c2cc(-c3ccc(Cl)s3)nc3ccccc23)cc1`: the survival was 83%.

Turning to `COc1ccccc1CNC(=O)CSc1nc(=O)[nH]c2c1CCC2`, the survival was 78%.

For `CN1CCN(C2=NC(=O)/C(=C\C=C/c3ccccc3)S2)CC1`, the survival is 79%.

For the compound `CCOc1ccc(N2C(=O)CC(N3CCCCC3CC)C2=O)cc1` (stereo not given), the survival is 53% (active).

Consider `O=C(CSc1ncc(-c2ccccc2)[nH]1)Nc1ccccc1`, for which the survival is 64%.

Regarding `COc1cccc(C2CC(=O)N(c3ccc(F)cc3)C3=C2C(=O)OC3)c1OC` (stereo not given), the survival is 75%.

`CCCn1c2ccccc2c2cnn(CC(=O)NCCc3ccc(C)cc3)c(=O)c21`: the survival was 128%.

On to `O=C(c1ccccc1)N(Cc1ccco1)Cc1cccs1`, for which the survival is 41% (active).

For `CCS(=O)(=O)c1nnnn1-c1ccccc1`, the survival was 9% (active).

Turning to `Cc1ccc(-c2noc(C3CC(=O)N(c4ccc5c(c4)OCCO5)C3)n2)cc1` (stereo not given), the survival was 46% (active).

Take `COc1ccc(C(=O)Nc2ccccc2-c2nc3ccccc3s2)c(OC)c1`: the survival was 102%.

Consider `CCOc1cccc2c1N[C@@H](c1ccc(C(=O)O)cc1)[C@H]1CC=C[C@@H]21`, for which the survival was 68%.

Consider `O=C(c1ccccc1Cl)N1CCC(c2nc3ccccc3s2)CC1`, for which the survival was 57%.

Regarding `COc1cc(C(=O)NCCc2sc(-c3ccc(C)cc3)nc2C)cc(OC)c1OC`, the survival was 80%.

As to `COc1ccc(NC(=O)CN(C)S(=O)(=O)c2cnc[nH]2)cc1`, the survival was 95%.

As to `CCOc1ccccc1OCCCn1c(-c2ccc(Cl)cc2)nc2ccccc2c1=O`, the survival was 42%.

With `COc1ccc(NC(=O)/C(C#N)=C/c2ccc(C)o2)cc1`, the survival is 77%.

As for `Cc1cccc(C(=O)Nc2nnc(S(=O)(=O)N3CCCc4ccccc43)s2)c1`, the survival was 17% (active).

Regarding `COc1ccc(CNC(=O)C(C)n2nc(C)c3sc4ccccc4c3c2=O)cc1OC` (stereo not given), the survival is 67%.

Consider `CCc1ccc(-c2nn(-c3ccc(OC)cc3)c3c2cnc2ccc(OC)cc23)cc1`, for which the survival was 14% (active).

As for `CCOc1ccc(NC(=O)N(Cc2c[nH]c3ccccc23)C2CCCCCC2)cc1`, the survival was 79%.

With `Cc1ccccc1NC(=O)CCC(=O)N1CC(C)Sc2ccccc21` (stereo not given), the survival was 64%.

Turning to `Cc1ccc(NC(=O)NCCOCCn2c(=O)oc3ccccc32)c(C)c1`, the survival is 70%.

For the compound `CCc1ccc(N(CC(=O)NCC2CCCO2)S(C)(=O)=O)cc1` (stereo not given), the survival is 66% (active).

`CCc1ccc(-c2nc(SCC(=O)NCC3CCCO3)c(-c3ccc(C)cc3)[nH]2)cc1` (stereo not given): the survival was 103%.

For the compound `Cc1cccc(C(c2sc3nc(-c4ccco4)nn3c2O)N2CCN(c3ccccc3)CC2)c1` (stereo not given), the survival is 76%.

With `COc1ccc(S(=O)(=O)Nc2ccc3c(c2)CCCN3S(=O)(=O)c2ccc(C)cc2)cc1F`, the survival was 74%.

Turning to `CC(C)CC(=O)Nc1nnc(S(=O)(=O)N(CC(C)C)c2ccccc2)s1`, the survival was 111%.

Turning to `COc1ccc(NC(=O)Cn2c(C)cc3ccccc3c2=O)c(OC)c1`, the survival was 59%.

As to `COc1ccc(S(=O)(=O)c2cn(C)c3cc(N4CCCCCC4)c(F)cc3c2=O)cc1`, the survival is 86%.

`CCCCCC[N+]1(CCO)CCOCC1`: the survival was 81%.

Regarding `O=C(Nc1cc(F)ccc1F)c1ccc(CN2CC(=O)N3CCCCC3C2=O)cc1` (stereo not given), the survival is 92%.

For `COc1ccccc1N1CCN(C(=O)CSc2nc3ccccc3nc2Cc2ccccc2)CC1`, the survival is 101%.

Take `COc1ccc(-c2nc(CSCC(=O)N3CCN(c4ccccc4)CC3)c(C)o2)cc1`: the survival is 60%.

`COc1cccc(-c2cc(C(F)(F)F)nc(NCCc3ccc(OC)c(OC)c3)n2)c1`: the survival is 4% (active).

On to `Cc1ccc(OCCSc2nc3ccccc3n2CC(=O)N2CCOCC2)cc1`, for which the survival was 96%.

For the compound `Cc1onc(-c2ccccc2Cl)c1C(=O)NC(C(=O)O)C(C)C` (stereo not given), the survival was 86%.
